Among the targets are SURF1; SUN1; SULT1A2.
Assay in all cases: pooled miR-30 sensor sort-seq; sequence = guide strand
Common to all, as to settings: shRNA
Further: reference of the scale not given here.

As for TCAGCTTCCACTTCCGACGCTG, the sensor-assay potency score (higher = more potent) with SURF1 worked out at 0.863. Sequence TCGAGTCACAGCATCCTGCAGG registered a sensor-assay potency score (higher = more potent) with SUN1 of -0.812.

In the case of TTCCAGGTCTCGATAATGCCAG, in the assay with SURF1, the sensor-assay potency score (higher = more potent) was -0.863.

For the sequence TAGGAATTTCTTAAACCACAGG, the sensor-assay potency score (higher = more potent) in the assay with SURF1 was -0.992. As for TCTTGCACGTGCTGGTACCAGG, the sensor-assay potency score (higher = more potent) with SULT1A2 is -1.6. Take TGTGTTTTTCAGAGTCTCCATC: the sensor-assay potency score (higher = more potent) with SULT1A2 was -0.796.
